Measurements as given in PubChem BioAssay AID1645883 (National Center for Advancing Translational Sciences (NCATS), 2021).
Out of some 16,000 compounds screened, about 160 (1%) were called active. About 8% were inconclusive and are not listed. The list comes from a sample in which actives are over-represented; it also holds similar structures and randomly drawn compounds. Values without a mark were called inactive. Calls follow the shape of the dose curve; as a rule, active = well fitted activation curve with a large enough effect; inconclusive = small, poorly fitted or top-dose-only effect; inactive = no such curve, though single readings can be large or run the other way.

Molecular target: Rap guanine nucleotide exchange factor 3 (Homo sapiens) (UniProt O95398)
Assay: Validation qHTS for agonist of cAMP-regulated guanine nucleotide exchange factor 3 (EPAC1); also: nearly all actives have a fitted effect of over 70% in size
Conditions: EPAC1 Rap1b BODIPY-GDP exchange, fluorescence; max response: hits give high values, percent of cAMP control response
Description: Assay Provider (PI): Xiaodong Cheng Ph.D.
The University of Texas Medical Branch, […], TX
In multi-cellular eukaryotic organisms, the effects of cAMP are transduced by two ubiquitously-expressed intracellular cAMP receptors, the classic protein kinase A/cAMP-dependent protein kinase (PKA/cAPK) and the more recently discovered exchange protein directly activated by cAMP/cAMP-regulated guanine nucleotide exchange factor (EPAC/cAMP-GEF). Both PKA and EPAC are ubiquitously expressed in all tissues, and an increase in intracellular cAMP levels will lead to the activation of both PKA and EPAC. Therefore, careful dissections of the individual role and relative contribution of EPAC and PKA within the overall cAMP signaling in various model systems are critical for further elucidating the mechanism of cAMP signaling. To date no EPAC-specific antagonists and agonist, as well as isoform-specific agonists have been reported, and developing EPAC-specific pharmacological probes to determine the physiological functions that EPAC play in the overall cAMP-mediated signaling remains a major challenge within the research field. Furthermore, identified regulators of EPAC may lead to new mechanism-based therapeutic strategies specifically targeting the EPAC / cAMP-signaling components as EPAC has been implicated to play important roles in major human pathological conditions such as diabetes, heart disease, and cancer.
This qHTS will be used to screen the Molecular Libraries Small Molecule Repository (MLSMR) as a concentration-titration series using the NCGC unique quantitative screening (qHTS) platform to find activators for EPAC1. In addition, this assay will also be used as a counterscreen for the EPAC2 qHTS. This fluorescent based assay is developed and validated for EPAC1 that measures exchange using EPAC effector Rap1 complex with BODIPY-GDP, a GDP analog with a tethered fluorophores. Activators are identified by monitoring the change in fluorescence signal as the exchanged free BODIPY-GDP has a reduced fluorescence compared to Rap1-bound BODIPY-GDP. Increase in signal (activation) is the desired outcome for the EPAC1 agonist while no activity in this assay is desired for the EPAC2 agonist counterscreen.
[1] de Rooij, J., Zwartkruis, F. J., Verheijen, M. H., Cool, R. H., Nijman, S. M., Wittinghofer, A., and Bos, J.L. (1998) Nature 396, 474-477.
Briefly, three uL of reagents (100 nM EPAC1, 250 nM RAP1B-BODIPY-GDP, 50 uM GDP) were dispensed into a 1536-well Greiner black solid-bottom medium binding assay plate. Controls and test compounds (23 nL) were transferred to the plate via a Kalypsys pin tool equipped with a 1536-pin array. The plates were centrifuged at 1,000 rpm for 15 seconds followed by 5 minute incubation at room temperature. The assay plates were read at 5 minute intervals for 30 minutes in the ViewLux plate reader using 480nm excitation and 540nm emission filters. The results were normalized to the agonist positive control of 6.5 mM cAMP.
% is scaled to controls: 0 for no effect and ±100 for the full control effect; potency is read from the fitted curve at half-maximal effect.

Chain of Rap guanine nucleotide exchange factor 3 (Homo sapiens) (O95398 whole entry, looked up): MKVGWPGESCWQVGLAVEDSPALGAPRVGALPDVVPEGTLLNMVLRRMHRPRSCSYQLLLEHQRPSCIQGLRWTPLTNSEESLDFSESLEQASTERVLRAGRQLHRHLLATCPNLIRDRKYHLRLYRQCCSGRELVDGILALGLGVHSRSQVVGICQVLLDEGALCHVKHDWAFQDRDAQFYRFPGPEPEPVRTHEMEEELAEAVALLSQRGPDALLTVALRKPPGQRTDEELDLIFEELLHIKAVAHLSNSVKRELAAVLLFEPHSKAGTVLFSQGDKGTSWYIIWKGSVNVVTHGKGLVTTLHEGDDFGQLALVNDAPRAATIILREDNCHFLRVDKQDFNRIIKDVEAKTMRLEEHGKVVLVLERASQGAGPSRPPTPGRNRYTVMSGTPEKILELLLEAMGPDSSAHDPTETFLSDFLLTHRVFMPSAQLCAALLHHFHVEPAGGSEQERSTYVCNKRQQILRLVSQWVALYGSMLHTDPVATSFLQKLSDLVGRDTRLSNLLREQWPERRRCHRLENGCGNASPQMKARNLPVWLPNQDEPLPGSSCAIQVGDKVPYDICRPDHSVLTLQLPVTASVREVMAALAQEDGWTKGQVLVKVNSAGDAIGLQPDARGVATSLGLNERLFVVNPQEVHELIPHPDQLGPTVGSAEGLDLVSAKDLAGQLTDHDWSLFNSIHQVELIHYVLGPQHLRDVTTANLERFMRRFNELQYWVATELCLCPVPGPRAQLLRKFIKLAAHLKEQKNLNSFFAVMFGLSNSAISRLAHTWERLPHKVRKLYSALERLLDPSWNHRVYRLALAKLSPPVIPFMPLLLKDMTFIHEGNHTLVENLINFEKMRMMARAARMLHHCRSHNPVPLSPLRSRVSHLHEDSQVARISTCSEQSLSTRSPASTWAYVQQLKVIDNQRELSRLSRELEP

Compound	max response	Potency
CCCc1nc2c(C)cc(-c3nc4ccccc4n3C)cc2n1Cc1ccc(-c2ccccc2C(=O)O)cc1	-43.1%	
O=C(O)C1CCN(c2ncnc3ccc(-c4ccccc4C(F)(F)F)cc23)CC1	-7.12%	
CCS(=O)(=O)Nc1cc(C(=O)N2C[C@@H](C)O[C@@H](C)C2)c2c(c1)nc(-c1ccccc1)n2C	19.2%	
O=C(c1ccc(F)cc1)C1CCN(CCCCc2ccccc2)CC1	-5.39%	
CC(=O)N1CCC2(CC1)CCN(c1ccncc1)CC2	-44.5%	
Cc1cccc(C)c1NC(=O)NC1=CCCN1C	-23.6%	
CN1CCC2(CC1)CCN(S(=O)(=O)c1ccccc1)CC2	2.56%	
c1ccc2c(Nc3ccncc3)nc(-c3ccc4c(c3)OCO4)nc2c1	10.9%	
COc1ccccc1CNc1cc(-c2ccccc2CN(C)C)ncn1	-35.4%	
O=c1c(CCc2ccccc2)nc2cncnc2n1C1CC1	26%	
COc1cccc(-c2nc(Nc3ccncc3)c3ccccc3n2)c1		100 µM (active)
COc1ccc(CCNc2ncnc3sc(C(=O)N4CCCC4)c(C)c23)cc1OC	-3.63%	
CCCCCCCCCCCCCCCCO	-1.51%	
O=C(c1csnn1)N1CCC2(CCN(Cc3nccs3)CC2)CC1	-44.7%	
CC(C)NC(=O)N1CC[C@@]2(CCCN(C(=O)c3cccc(F)c3)C2)C1	17.8%	
O=C1OC(C(O)CO)C(O)=C1O (centres undefined)	21.1%	
FC(F)(F)c1ccccc1-c1cc(NCc2ccccc2)ncn1	-105%	

Compound	max response	Potency
CC1CC[C@@]23CCC4(C)[C@@]5(C)CCC6C(C)(C)C(O)CC[C@@]6(C)C5C=C[C@@]4(OC2=O)C3C1C (some centres undefined)	-57.5%	
O=C(c1ccncc1)N1CCC2(CCN(Cc3cc(C(F)(F)F)cc(C(F)(F)F)c3)CC2)CC1	-125%	
NCCCNCCCCN(CCCN)/[N+]([O-])=N/O	-13.7%	
CC(=O)OC[C@H]1O[C@@H](O[C@H]2[C@H](O)[C@@H](OC(=O)c3ccccc3C(=O)O)[C@H](O)O[C@@H]2COC(C)=O)[C@H](O)[C@@H](OC(=O)c2ccccc2C(=O)O)[C@@H]1O	-29.6%	
CN1CCN2c3ccccc3Cc3ccccc3[C@@H]2C1	-0.216%	
N[C@@H](C(=O)O)c1ccc(P(=O)(O)O)cc1	-5.54%	
CCCCC[C@H]1CN(C2CCCCC2)C(=O)[C@@H]1CC(=O)NCc1ccc(OC)cc1	-76.4%	
CCNCCCNCCCNCCCNCC	-1.46%	
N#Cc1cc2[nH]c(=O)c(=O)[nH]c2cc1[N+](=O)[O-]	0.579%	
CCOC(=O)Cc1cccc(-c2cc(CCCCCCc3ccc(O[C@H]4O[C@H](COC(C)=O)[C@@H](OC(C)=O)[C@H](OC(C)=O)[C@@H]4OC(C)=O)c(-c4cccc(CC(=O)OCC)c4)c3)ccc2O[C@H]2O[C@H](COC(C)=O)[C@@H](OC(C)=O)[C@H](OC(C)=O)[C@@H]2OC(C)=O)c1	-9.09%	
CN1CC[C@H](c2c(O)cc(O)c3c(=O)cc(-c4ccccc4Cl)oc23)[C@H](O)C1	-89%	
COc1cc(=O)n2c(c1C(=O)N(C)Cc1nonc1C)CCN(C(=O)c1ccc(C)cc1C)CC2	-17.4%	
COc1ccccc1CNc1ncncc1-c1cccnc1	-29.8%	
O=C(c1ccco1)N1CCC[C@@]2(CCN(Cc3nccs3)C2)C1	-63.4%	
CC(=O)Nc1ccc(SC[C@H](Cc2ccccc2)N2CC[C@@H](C)CCC2=O)cc1	-7.47%	
CC(C)[C@H](CO)Nc1nc(Nc2cc(N)cc(Cl)c2)c2ncn(C(C)C)c2n1	16.3%	
COc1cc(=O)n2c(c1C(=O)NC(C)c1ccco1)CCN(C(=O)c1cn3ccc(C)cc3n1)CC2 (centres undefined)	-8.43%	
